Here are results for 14 compounds from PubChem BioAssay.

Active and inactive are the calls of the source.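 Rule for the calls, unless noted: active = NADPH fluorescence slope more negative than the mean of all samples by about 3 SD, 99.7% confidence; inactive = the rest.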

The nature of assay [1]: inhibitors of TNFa-induced NFkB p65 translocation, primary screen, imaging, HUVEC, MLSMR starter and 10KST1 sets (AID 438;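 active = inhibition above 20% together with a positive visual image hit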;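 note: compound added about 3h40 before a 20 min TNFalpha stimulation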;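 for inhibition: signal is the nuclear over cytoplasmic p65 intensity ratio per well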). The settings on record: HUVEC TNFa-induced p65 nuclear translocation; cell count: measured here: nuclei count (cytotoxicity indicator), at 2.08 µM; inhibition: at 2 µM, stronger effect = higher value, 0% TNFa-plus-vehicle, 100% no-TNFa wells.
The nature of assay [2]: reduction of polyQ htt aggregates in cells – imaging, exon1htt(103Q)mCFP cells, high-content imaging, primary screen (AID 483;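 active = visual image review flags a hit and inhibition of aggregation exceeds 20%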;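 note: compound exposure lasted 3 days before fixation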;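 for nuclei count: percent of the per-plate median nuclei count of sample wells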). Particulars: exon1htt(103Q)mCFP cell line, aggregate imaging, at 2 µM; inhibition of aggregation: stronger effect = higher value; nuclei count: measured here: cell count, toxicity.
Assay [3] can be described thus: endothelial E-selectin expression blockers – imaging, HUVEC, immunofluorescence, MLSMR starter and 10KST1 sets, primary screen (AID 487;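 active = visually confirmed hit in the image check and inhibition above 20%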;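 for inhibition: signal is fraction of cell area covered by stained E-selectin grains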;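 for nuclei count: 100% = median nuclei count of all wells on the same plate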). The settings on record: HUVEC TNFalpha-induced E-selectin immunofluorescence imaging, at 2 µM; inhibition: stronger effect = higher value; nuclei count: measured here: cell number, toxicity.
Assay [4] concerns the target Voltage-gated potassium channel subunit beta-2 (Rattus norvegicus) (UniProt P62483). The assay can be described thus: inhibitors of rat Kvbeta2 reductase activity – biochemical, NADPH fluorescence, primary screen (AID 622;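 active = fluorescence slope higher than the sample average by over 3 SD, cut at about -0.22 in these data, passing the limit was not always enough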;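 note: slope of raw intensity against log time taken from 70 to 1610 s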). The settings on record: recombinant KvBeta, 4-cyanobenzaldehyde reduction, at 10 µM, stronger effect = higher value.
Assay [5] shares this target. The assay can be described thus: enhancers of rat Kvbeta2 NADPH turnover – biochemical, NADPH fluorescence, primary screen (AID 623).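 Note: fluorescence intensity change per second fitted from 20 to 320 s.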 Particulars: Recombinant KvBeta, NADPH fluorescence decrease slope, 10 min; at 10 µM; stronger effect = lower value.
Assay [6] concerns the target Alpha-2C adrenergic receptor (Homo sapiens) (UniProt P18825). The assay can be described thus: compounds altering alpha2C-coupled GIRK flux – cell-based, HEK293 alpha2C/GIRK1/2, thallium flux, primary screen (AID 624;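 active = fluorescence slope after compound addition differing from the mean of all screened samples at 99.7% confidence, in either direction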;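 note: slope of fluorescence ratio to pre-addition baseline per second over 15 to 24 s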). The settings on record: thallium flux BTC fluorescence, at 10 µM, actives lie on both sides.
Assay [7] in a line: blockers of RIG-like receptor reporter activation – cell-based, Sendai virus stimulus, luciferase, 10K MLSCN set, TLR/RLR signaling modifier project, primary screen (AID 602276;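 active = inhibition at or above 50% at 10 µM; inactive = inhibition below 50%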;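 note: firefly luciferase from ISG56 promoter only with Renilla not read in this screen; 0% = Sendai virus plus DMSO and 100% = medium plus DMSO without virus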). Particulars: HEK293 RL24 IRF3 luciferase reporter, at 10 µM, stronger effect = higher value. Background: A reporter such as luciferase makes a cellular process visible.
Assay [8] is described as follows: TLR3 IRF3 reporter activation blockers – cell-based, poly I:C stimulus, luciferase, 10K MLSCN set, primary screen (AID 602277;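 active = inhibition of the reporter signal at or above 50%; inactive = inhibition below 50%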). Particulars: HEK293-TLR3 RL24 IRF3 luciferase reporter, at 10 µM, stronger effect = higher value.

Sequence of Alpha-2C adrenergic receptor (Homo sapiens) (P18825 whole entry, looked up): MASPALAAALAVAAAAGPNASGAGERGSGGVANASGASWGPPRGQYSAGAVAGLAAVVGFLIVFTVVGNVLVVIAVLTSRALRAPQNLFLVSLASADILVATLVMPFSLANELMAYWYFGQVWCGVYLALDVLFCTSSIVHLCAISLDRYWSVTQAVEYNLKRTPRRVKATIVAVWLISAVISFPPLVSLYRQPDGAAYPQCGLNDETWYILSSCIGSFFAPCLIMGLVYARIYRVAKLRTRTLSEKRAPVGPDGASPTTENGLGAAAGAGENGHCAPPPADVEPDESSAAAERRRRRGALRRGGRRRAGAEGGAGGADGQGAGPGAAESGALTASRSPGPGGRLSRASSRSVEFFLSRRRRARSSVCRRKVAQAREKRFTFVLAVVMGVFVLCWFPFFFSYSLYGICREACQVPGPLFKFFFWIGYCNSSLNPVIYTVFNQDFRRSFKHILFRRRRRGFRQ
Sequence of Voltage-gated potassium channel subunit beta-2 (Rattus norvegicus) (P62483 whole entry, looked up): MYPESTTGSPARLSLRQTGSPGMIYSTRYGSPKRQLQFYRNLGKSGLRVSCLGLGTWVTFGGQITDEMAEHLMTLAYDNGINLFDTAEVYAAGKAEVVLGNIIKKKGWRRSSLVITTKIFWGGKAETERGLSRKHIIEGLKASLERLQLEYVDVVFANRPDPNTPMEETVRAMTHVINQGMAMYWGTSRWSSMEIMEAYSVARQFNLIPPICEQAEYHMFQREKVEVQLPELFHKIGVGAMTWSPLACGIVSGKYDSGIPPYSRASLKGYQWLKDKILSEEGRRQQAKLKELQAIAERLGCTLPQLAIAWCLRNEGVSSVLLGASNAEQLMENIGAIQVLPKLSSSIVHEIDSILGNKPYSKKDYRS

One may read the inhibition as the relative decrease from the control value, in per cent. Consider `Cc1nc2sc(C(c3cccc(F)c3)N3CCCCC3)c(O)n2n1` (centres undefined), for which, in assay [1], the cell count was determined as 223. For the same compound, the inhibition in assay [1] is -2.8% (inactive); in assay [3], -5.7% (inactive); in assay [7] it was 1.92% (inactive); in assay [8], 19.2% (inactive). The inhibition of aggregation in assay [2] is -5.5% (inactive). The nuclei count turned out to be 95.8% in assay [2] and 120% in assay [3]. For the same compound, the fluorescence slope in assay [4] was -0.538 (inactive). Also, the NADPH fluorescence slope in assay [5] is 7.3e-06 (inactive). In assay [6], the slope was 0.00555 (inactive).

For `Cc1cc(C)c2ccc(N)nc2c1O`, the cell count in assay [1] stood at 408. Also, the inhibition in assay [1] is 0.1% (inactive); in assay [3], 41.6% (inactive); in assay [7], 21% (inactive); in assay [8] it was 29.8% (inactive). Moreover, the inhibition of aggregation in assay [2] is 22.6% (inactive). Further, the nuclei count in assay [2] came to 6.8%; in assay [3] it was 107%. The fluorescence slope in assay [4] is -0.462 (inactive). The NADPH fluorescence slope in assay [5] is -5e-05 (inactive). Moreover, the slope in assay [6] is 0.00457 (inactive).

As for `CCc1[nH]nc2c1C(c1ccncc1)C(C#N)=C(N)O2` (centres undefined), the cell count in assay [1] turned out to be 355. Also, the inhibition in assay [1] is 2.9% (inactive); in assay [3], -29.1% (inactive); in assay [7], -2.35% (inactive); in assay [8] it was 3.94% (inactive). The inhibition of aggregation in assay [2] was -6% (inactive). The nuclei count is 109% in assay [2] and 123% in assay [3]. In assay [4], the fluorescence slope was -0.507 (inactive). Further, the NADPH fluorescence slope in assay [5] is -3.3e-05 (inactive). Besides, the slope in assay [6] was 0.00643 (inactive).

As for `Cc1ccc(OCc2nnc(SCC(=O)N3CCOCC3)n2C)cc1`, in assay [1], the cell count turned out to be 594. Also, the inhibition in assay [1] is -12.9% (inactive); in assay [3] it was -58.9% (inactive); in assay [7], -1.5% (inactive); in assay [8], 6.14% (inactive). Further, in assay [2], the inhibition of aggregation was 6.8% (inactive). The nuclei count in assay [2] stood at 104%; in assay [3], 116%. Besides, in assay [4], the fluorescence slope was -0.372 (inactive). Besides, the NADPH fluorescence slope in assay [5] was -1.9e-05 (inactive). Further, the slope in assay [6] was 0.00543 (inactive).

Regarding `Clc1cccc(N2CCN(Cc3nc(-c4ccccc4)no3)CC2)c1`, the cell count in assay [1] came to 716. Also, the inhibition in assay [1] was -1.1% (inactive); in assay [3], -43.3% (inactive); in assay [7], 2.81% (inactive); in assay [8], 29.2% (inactive). The inhibition of aggregation in assay [2] was 8.5% (inactive). Moreover, the nuclei count in assay [2] is 112%; in assay [3], 122%. In addition, the fluorescence slope in assay [4] is -0.541 (inactive). For the same compound, the NADPH fluorescence slope in assay [5] was -9e-05 (inactive). For the same compound, the slope in assay [6] is 0.00744 (inactive).

For the compound `Cc1cccc(NC(=O)CCN2CCN(C/C=C/c3ccccc3)CC2)c1`, the cell count in assay [1] turned out to be 727. Also, the inhibition in assay [1] was 4.3% (inactive); in assay [3], 15.3% (inactive); in assay [7], 13.8% (inactive); in assay [8] it was 6.07% (inactive). For the same compound, the inhibition of aggregation in assay [2] is 4.2% (inactive). The nuclei count in assay [2] is 98.6%; in assay [3], 104%. Also, the fluorescence slope in assay [4] was -0.511 (inactive). For the same compound, the NADPH fluorescence slope in assay [5] was -2.6e-05 (inactive). Besides, the slope in assay [6] was 0.00628 (inactive).

Turning to `COC(=O)Cc1c(C)nc2nc[nH]n2c1=O`, the cell count in assay [1] was 648. For the same compound, the inhibition was -6% (inactive) in assay [1], -21.9% (inactive) in assay [3], 8.47% (inactive) in assay [7] and 13.4% (inactive) in assay [8]. In addition, the inhibition of aggregation in assay [2] is 2.1% (inactive). For the same compound, the nuclei count came out at 103% in assay [2] and 104% in assay [3]. Moreover, the fluorescence slope in assay [4] is -0.313 (inactive). Also, in assay [5], the NADPH fluorescence slope is -4e-05 (inactive). In addition, in assay [6], the slope is 0.0059 (inactive).

With `COc1ccc(C(=O)c2ccccc2)c(O)c1`, the cell count in assay [1] turned out to be 585. For the same compound, the inhibition was -2.6% (inactive) in assay [1], 1.3% (inactive) in assay [3], -1.71% (inactive) in assay [7] and -8.45% (inactive) in assay [8]. Also, the inhibition of aggregation in assay [2] is 6.6% (inactive). For the same compound, the results for the nuclei count in assay [2] and in assay [3] were 94.1% and 97.5%, respectively. Besides, in assay [4], the fluorescence slope is -0.443 (inactive). Besides, the NADPH fluorescence slope in assay [5] is 2.6e-05 (inactive). Moreover, in assay [6], the slope is 0.00543 (inactive).

Regarding `Nc1nc(Nc2cccc3ccccc23)nc(C2CCCC2=O)n1` (centres undefined), in assay [1], the cell count came out at 349. Moreover, the inhibition in assay [1] is 1.8% (inactive); in assay [3], -38.8% (inactive); in assay [7], 4.53% (inactive); in assay [8] it was 13.8% (inactive). Further, the inhibition of aggregation in assay [2] is -7% (inactive). The nuclei count in assay [2] was found to be 97.3%; in assay [3], 109%. Also, in assay [4], the fluorescence slope is -0.312 (inactive). For the same compound, the NADPH fluorescence slope in assay [5] is -7e-05 (inactive). The slope in assay [6] was 0.00598 (inactive).

With `CCOC(=O)Cn1nnnc1C(C(C)C)N(Cc1cc2c(C)cc(C)cc2[nH]c1=O)C1CCCC1` (centres undefined), the cell count in assay [1] is 666. The inhibition in assay [1] is -13.4% (inactive); in assay [3], 39.1% (inactive); in assay [7], -15.9% (inactive); in assay [8] it was 10.4% (inactive). In assay [2], the inhibition of aggregation is -17.6% (inactive). Also, the figures for the nuclei count in assay [2] and in assay [3] were 97.7% and 106%, respectively. The fluorescence slope in assay [4] is -0.498 (inactive). Further, the NADPH fluorescence slope in assay [5] was 1.1e-05 (inactive). In assay [6], the slope is 0.0076 (inactive).

With `O=C(CN1CCC(c2nc3ccccc3s2)CC1)NCc1cccs1`, the cell count in assay [1] was determined as 699. Further, the inhibition is -1% (inactive) in assay [1], -4.6% (inactive) in assay [3], -1.46% (inactive) in assay [7] and -58.5% (inactive) in assay [8]. For the same compound, the inhibition of aggregation in assay [2] is 12.8% (inactive). The nuclei count in assay [2] was found to be 87.9%; in assay [3], 103%. The fluorescence slope in assay [4] is -0.604 (inactive). Also, the NADPH fluorescence slope in assay [5] is -3.9e-05 (inactive). Further, the slope in assay [6] was 0.00309 (inactive).

Turning to `O=S(=O)(c1ccc2nc(Cc3cccc(C(F)(F)F)c3)[nH]c2c1)N1CCOCC1`, in assay [1], the cell count worked out at 383. Moreover, the inhibition in assay [1] was 1% (inactive); in assay [3], -277% (inactive); in assay [7], 11.9% (inactive); in assay [8] it was 26.3% (inactive). The inhibition of aggregation in assay [2] was 0% (inactive). Also, the nuclei count in assay [2] is 88.3%; in assay [3], 105%. Besides, the fluorescence slope in assay [4] was -0.615 (inactive). Further, in assay [5], the NADPH fluorescence slope was -2.8e-06 (inactive). Besides, the slope in assay [6] is 0.00522 (inactive).

`CC1Cc2nc(SCC(=O)Nc3ccc(F)cc3F)n(C)c(=O)c2S1` (centres undefined): the cell count in assay [1] was 366. Moreover, the inhibition in assay [1] was -0.6% (inactive); in assay [3], 0.8% (inactive); in assay [7], 15.3% (inactive); in assay [8], 11.8% (inactive). Further, in assay [2], the inhibition of aggregation is -7.8% (inactive). In addition, the nuclei count in assay [2] worked out at 104%; in assay [3], 113%. For the same compound, the fluorescence slope in assay [4] is -0.587 (inactive). Besides, the NADPH fluorescence slope in assay [5] was -3.7e-05 (inactive). Also, the slope in assay [6] is 0.00486 (inactive).

With `O=C(NC1CCCC1)C(c1cccs1)N(C(=O)c1ccno1)c1ccccc1` (centres undefined), in assay [1], the cell count is 648. Moreover, the inhibition is -3.2% (inactive) in assay [1], 38.6% (inactive) in assay [3], 3.89% (inactive) in assay [7] and 21.8% (inactive) in assay [8]. Moreover, in assay [2], the inhibition of aggregation is -3.9% (inactive). Further, the results for the nuclei count in assay [2] and in assay [3] were 101% and 94.7%, respectively. The fluorescence slope in assay [4] was -0.607 (inactive). In addition, the NADPH fluorescence slope in assay [5] is -4.3e-05 (inactive). The slope in assay [6] is 0.00635 (inactive).
